We go through 20 compounds from PubChem BioAssay (Tox21).

Molecules are shown by their SMILES. Values joined by “and” are separate entries in the source; they are usually repeats but may differ in a detail not shown here. Equal entries are not always repeated. Inconclusive results are not listed. Some structures have more than one record in an assay (separate samples or runs), and their calls can disagree. Active and inactive are the calls of the source. Unless noted, calls come from the whole dose curve; as a rule, active = well fitted curve in the direction sought with a large enough effect in the repeat runs; inconclusive = weak or mixed curves; inactive = no such curve, though single readings can be large; an effect the other way counts as inactive or inconclusive.

Assay [1] is described as follows: qHTS assay to identify small molecule agonists of the hypoxia (HIF-1) signaling pathway - cell viability counter screen (AID 1224844; calls by dose curve; note: nearly all actives have a fitted effect of over 50% in size). An outline of the steps:
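Cytotoxicity measured by CellTiter-Glo ATP luminescence in the wells also read for beta-lactamase signal. Cells were HRE-bla ME-180 (2,000/well, 0.5% dialyzed FBS), exposed to compounds for 17 h at 37C.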
(In general: qHTS replaces the single test concentration by a dilution series.)

Assay [2] in a line: qHTS assay to identify small molecule agonists of H2AX (AID 1224845; active = well fitted activation curve with a large enough effect in the signal ratio in the repeat runs, not every such curve was filed as active; the % refers to the signal ratio). An outline of the steps: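 Phospho-H2AX Ser139 measured by HTRF (ex 320 nm; em 665 and 620 nm) after 24 hr antibody incubation. Compounds, 15 concentrations, 0.76% DMSO, were applied to CHO-K1 cells for 3hr at 37C before lysis.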
A short description of assay [3]: qHTS RealTime-Glo MT Cell Viability Assay in HepG2 cells - 24 hour (AID 1224867). Note: nearly all actives have a fitted effect of over 50% in size. A digest of the protocol:
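Cell number in HepG2 cultures estimated from NanoLuc luminescence generated by metabolic reduction of a prosubstrate by living cells. The homogeneous, nonlytic format allowed repeated reads at 0, 8, 16, 24, 32 and 40 h of compound exposure.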

A short description of assay [4]: qHTS RealTime-Glo MT Cell Viability Assay in HEK293 cells - 32 hour (AID 1224868). Note: nearly all actives have a fitted effect of over 50% in size. Note: potency is the fitted concentration of half-maximal effect. A digest of the protocol: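 Homogeneous bioluminescent viability format in HEK293 cells (600 cells/well). Following 5 h at 37 C/5% CO2, 23 nL compound was pintooled; the signal was measured repeatedly during 40 h incubation.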
The nature of assay [5]: A CellTox Green Cytotoxicity Assay to monitor cytotoxicity in HEK293 cells - 0 hour (AID 1224869). Note: nearly all actives have a fitted effect of over 50% in size. A digest of the protocol:
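Fluorescence from a DNA-binding dye excluded by viable cells was measured repeatedly in the same HEK293 wells (600 cells/well) during continuous compound exposure at 37 C. Each assay gives one read point: 0, 8, 16, 24, 32 or 40 h.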

Assay [6] can be described thus: qHTS RealTime-Glo MT Cell Viability Assay in HepG2 cells - 40 hour (AID 1224870). Note: nearly all actives have a fitted effect of over 50% in size. An outline of the steps:
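Real-time viability: cells seeded at 600 per well together with NanoLuc and cell-permeant prosubstrate, compounds added after 5 h incubation. Luminescence tracked at 0, 8, 16, 24, 32 and 40 h of exposure.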

Assay [7] is described as follows: qHTS assay to identify small molecule antagonists of the estrogen related receptor (ERR) signaling pathway from Tox21 library (AID 1224848). Note: nearly all actives have a fitted effect of over 50% in size. An outline of the steps:
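Luciferase luminescence (ONE-Glo, 30 min room temperature) was the read-out. Cells of the NTP-supplied ERR line, 2,000 per well, were given 6 h at 37 C before compound addition in DMSO and 18 h exposure at 37 C.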

Assay [8] in a line: qHTS assay to identify small molecule agonists of the estrogen related receptor (ERR) signaling pathway from Tox21 library (AID 1224849; calls by dose curve; note: nearly all actives have a fitted effect of over 15% in size). The note with it: ERR reporter cell line, ONE-Glo luciferase, 18 h. An outline of the steps: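 Luminescent agonist read-out (One-Glo, 30-minute room-temperature incubation) following 18-hour compound treatment at 37 C of the ERR cell line, which had been plated 6 hours before dosing.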

The nature of assay [9]: qHTS assay to identify small molecule agonists of the hypoxia (HIF-1) signaling pathway (AID 1224846; active = well fitted activation curve with a large enough effect in the signal ratio in the repeat runs, not every such curve was filed as active; the % refers to the signal ratio). An outline of the steps: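 Compounds added to ME-180 cells carrying hypoxia-response-element beta-lactamase reporter (0.5% dialyzed FBS, 5 h preplating), 17 h at 37C; agonist activity detected by CCF4-AM B/G FRET read-out.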
A short description of assay [10]: qHTS assay to identify small molecule agonists of H2AX - cell viability counter screen (AID 1224847; calls by dose curve; note: top concentration of the series differs between compounds; nearly all actives have a fitted effect of over 30% in size). An outline of the steps:
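Wild-type CHO-K1 cells (10% FBS medium) were plated overnight at 37C, exposed to compounds at 15 concentrations for 3 hr at 37C (0.76% DMSO final), and viability was read as CellTiter-Glo luminescence after 30 min at room temperature.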
% is set by controls: 0 for no effect and ±100 for the full control effect.

In the case of `O=C(O)CCCCCCCC(=O)O`, the Potency result in assay [1], in assay [3], in [4] and in assay [6] was “inactive” each time. Also, the call in assay [2] and in [5] was inactive.

Take `O=C(C1CCCCC1)N1CC(=O)N2CCc3ccccc3C2C1` (stereo not drawn): the Potency entry in assay [1], in assay [7], in assay [3], in [4] and in assay [6] was “inactive” throughout. The compound was called inactive in [2] and in [5]. For the same compound, the activity change, positive = activation is -13.9% (inactive) in [8] (at 42.5 µM (top of the series)); -22.9% (inactive) and -18.8% (inactive) in assay [8] (at 92.4 µM (top of the series)).

Turning to `O=C(O)c1[nH]n(-c2ccc(S(=O)(=O)O)cc2)c(=O)c1N=Nc1ccc(S(=O)(=O)O)cc1`, the Potency entry in assay [1], in [3], in [4] and in assay [6] was “inactive” each time. Moreover, the outcome in assay [9] and in assay [5] was inactive.

As to `NC(N)=NC(=O)c1nc(Cl)c(N)nc1N`, the Potency entry in [1], in assay [3], in [4] and in [6] was “inactive” each time. Besides, the compound was classed as inactive in assay [2] and in assay [5].

As for `Cn1c(=O)c2[nH]cnc2n(C)c1=O`, the Potency entry in assay [1], in [3], in assay [4] and in assay [6] was “inactive” throughout. The result in assay [2] and in assay [5] was inactive.

Take `Oc1ccc(/C=C/c2cc(O)cc(O)c2)cc1`: the Potency entry in [1], in assay [7], in [3] and in assay [6] was “inactive” throughout. Moreover, the activity change, positive = activation in [8] (at 42.5 µM (top of the series)) is 132% (active); in [8] (at 92.4 µM (top of the series)), 0.861% (active) and 27.4% (active). Moreover, the Potency in assay [4] was 19.7 µM (active). For the same compound, the compound was classed as inactive in assay [5].

On to `Nc1ccc(C(=O)O)cc1`, for which the Potency result in assay [1], in [3], in assay [4] and in [6] was “inactive” each time. Further, the outcome in [2], in assay [9] and in [5] was inactive.

As for `OCCc1ccccc1`, the Potency entry in [1], in assay [3], in [4] and in assay [6] was “inactive” throughout. The compound was called inactive in [2], in [9] and in [5].

Turning to `O=C(O)CS`, the Potency entry in assay [1], in assay [3], in assay [4] and in assay [6] was “inactive” throughout. The call in assay [2], in [10] and in assay [5] was inactive.

For `Cn1cc[nH]c1=S`, the Potency entry in [1], in [3], in assay [4] and in [6] was “inactive” each time. Also, the compound was classed as inactive in [2], in assay [10] and in assay [5].

Turning to `O=C(O)c1cc(N=Nc2ccc(S(=O)(=O)Nc3ccccn3)cc2)ccc1O`, the Potency entry in [1], in [3], in assay [4] and in assay [6] was “inactive” throughout. For the same compound, the result in assay [5] was inactive.

Turning to `Cc1ccc(S(=O)(=O)NC(=O)NN2CCCCCC2)cc1`, the Potency result in assay [1], in assay [7], in [3], in assay [4] and in assay [6] was “inactive” throughout. The call in assay [2], in [10] and in assay [5] was inactive. Further, the activity change, positive = activation in [8] (at 42.5 µM (top of the series)) was -3.23% (inactive); in assay [8] (at 92.4 µM (top of the series)), -0.537% (inactive) and -0.346% (inactive).

As to `Cc1cn([C@H]2C[C@H](N=[N+]=[N-])[C@@H](CO)O2)c(=O)[nH]c1=O`, the Potency entry in assay [1], in [7], in [3], in assay [4] and in assay [6] was “inactive” each time. Besides, the result in [2] and in [5] was inactive. In addition, the activity change, positive = activation in assay [8] (at 42.5 µM (top of the series)) was 1.9% (inactive); in [8] (at 92.4 µM (top of the series)), 1.55% (inactive) and -3.89% (inactive).

As to `CC(=O)NS(=O)(=O)c1ccc(N)cc1`, the Potency result in assay [1], in [3], in [4] and in [6] was “inactive” each time. The result in assay [2] and in assay [5] was inactive.

On to `CC(O)CN(CCN(CC(C)O)CC(C)O)CC(C)O` (stereo not drawn), for which the Potency result in [1], in assay [3], in assay [4] and in [6] was “inactive” in each case. Further, the compound was called inactive in assay [2], in assay [10] and in assay [5].

In the case of `Nc1ccc(O)c(C(=O)O)c1`, the Potency result in assay [1], in [7], in assay [3], in assay [4] and in assay [6] was “inactive” each time. Besides, the call in assay [9], in assay [10] and in assay [5] was inactive. The activity change, positive = activation was -9.77% (inactive) in assay [8] (at 42.5 µM (top of the series)); -1.78% (inactive) and -6.73% (inactive) in assay [8] (at 92.4 µM (top of the series)).

In the case of `C[C@]12C=CC(=O)C=C1CC[C@@H]1[C@@H]2[C@@H](O)C[C@@]2(C)[C@H]1CC[C@]2(O)C(=O)CO`, the Potency result in [1], in [3], in assay [4] and in [6] was “inactive” each time. In addition, the result in assay [2] and in [5] was inactive.

`NC(=O)c1ccccc1O`: the Potency result in assay [1], in [3], in assay [4] and in assay [6] was “inactive” each time. In addition, the outcome in assay [2], in [9] and in [5] was inactive.

Turning to `COc1c2occc2cc2ccc(=O)oc12`, the Potency entry in assay [1], in assay [3] and in assay [6] was “inactive” throughout. The call in assay [2], in assay [10] and in assay [5] was inactive. Moreover, the Potency result in assay [4] was “inactive and 21.9 µM (active)”.

On to `Cc1cc(=O)[nH]c(=S)[nH]1`, for which the Potency entry in assay [1], in assay [3], in assay [4] and in [6] was “inactive” each time. The call in assay [2], in [9] and in assay [5] was inactive.
